Screening data (PubChem)
MLLE-PAM2 inh – inhibitors of microRNA-mediated deadenylation, human PABP1 MLLE binding | P11940 | GST-MLLE / FITC-PAM2 fluorescence polarization | inhibition, % at 20 µM | 0.36% of 360,000 active; in the data active = inhibition above about 35%, passing the limit was not always enough;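 also: plate controls were DMSO wells with GST-MLLE for no effect and wells lacking GST-MLLE protein for full effect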
PABP polyA inh – PABP-poly(A) binding inhibition; 1% of 290,000 active; AID 2014; P11940; PABP-poly(A) RNA binding, fluorescence polarization; calls only at 35 µM;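 also: calls also rest on retests at 20 µM and on dose response follow-up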
PERK inhibitor – blocks human PERK kinase; CHO PERK-DD fusion, SEAP luminescence translation reporter; Q9NZJ5; 0.17% of 220,000 active; inhibition, % at 5.6 µM;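 active = inhibition above the mean inhibition of all tested compounds plus 3 SD, set separately per screening campaign, cut at about 2.9% in these data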;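 also: PERK kinase domain activated by AP20187 dimerizer at 100 nM; 0% = DMSO with dimerizer and 100% = rapamycin at 8.4 µM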
eIF4E 4G PPI – blocks eIF4E binding to eIF4G. 0.37% of 220,000 active. TR-FRET eIF4E-eIF4GI(517-606) binding, 2 h. AID 782. P63073+Q04637. inhibition, % at 21.7 µM;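 active = inhibition above about 30%, limit read from the data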;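 also: 0% = full FRET control wells and 100% = background wells lacking eIF4GI fragment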
eIF4H inh – inhibitors of RNA binding by human eIF4H | AID 2012 | eIF4H fluorescence polarization binding assay | inhibition, % at 35 µM | 0.94% of 290,000 active;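 also: calls also rest on retests at 20 µM and on dose response follow-up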
* hit, by the source's call; i = inactive; ? = inconclusive; · = no result shown; + = active, no number; [ ] = another dose, or the depositor's remark. Hits are enriched below; roughly 1.6% of the tested compounds scored in any of these assays. Unless noted, no rule for the calls is given here.

SMILES	MLLE-PAM2 inh	PABP polyA inh	PERK inhibitor	eIF4E 4G PPI	eIF4H inh
CCN(CC)c1ccc(-c2n[nH]c(=S)n2-c2ccccc2)cc1	5	i	-1	-3	3.4*
O=C(Nc1ccc(OC(F)(F)F)cc1)NC1CCC(Oc2ccc(C(=O)O)cc2)CC1 (centres undefined)	-7	·	·	·	·
O=C(CSc1ccc2c(c1)OCCO2)NCCc1ccc(Cl)cc1Cl	40*	i	0	-10	-12
Cc1[nH]nc2c1C(c1ccc(-c3ccc(Cl)cc3)o1)C(C#N)=C(N)O2 (centres undefined)	-1	i	0	0	18
CS(=O)(=O)C1=NSC2=NC(=O)/C(=C\c3ccc(-c4ccccc4)o3)C(=N)N21	·	i	1	5	54*
Cc1ccc(/C=C2\SC(=S)N(Cc3ccccc3)C2=O)o1	7	i	1	8	13
C[n+]1c(-c2ccccc2)sc([S-])c1-c1ccccc1	23	·	·	·	·
CCc1c(C)sc(NC(=O)OC)c1C(N)=O	7	i	2	3	-4
CC(=O)c1cccc(S(=O)(=O)NCCC(=O)O)c1	9	i	1	-2	-6
Cc1ccc(S(=O)(=O)NCC(=O)N(CC(=O)NCC2CCCO2)C2CCCC2)cc1 (centres undefined)	-3	i	1	91*[fluorescence artefact?]	-2
CC1=C(C(=O)O)N2C(=O)C(NC(=O)c3ccc(F)cc3)C2SC1 (centres undefined)	43*	·	·	·	·
CC(CNC(=O)CCC(=O)N1CCOc2ccc(Cl)cc21)c1ccccc1 (centres undefined)	14	i	·	·	-6
O=C(N/N=C/C=C\c1ccco1)c1ccccn1	4	+	0	-2	75*
O=C(COc1cc(F)ccc1[N+](=O)[O-])Nc1cc(S(=O)(=O)N2CCCC2)ccc1Cl	-10	·	·	·	·
CCOc1cc(/C=N/NC(=O)c2ccc(-c3csc(Nc4ccc(C)cc4)n3)cc2)ccc1OCC(=O)O	4	i	2	31*	94
O=C1c2ccccc2S(=O)(=O)N1CC(O)Cn1ccc2ccccc21 (centres undefined)	79	+	0	-6	88*
CCN(CC)P(=O)(Nc1ccccc1Br)c1ccc(N(C)C)cc1NC(=O)c1ccco1 (centres undefined)	-20	i	1	-4	-2
O=c1[nH]c(=S)[nH]c2c1C(c1ccc(Br)cc1)c1c([nH]c(=S)[nH]c1=O)O2	38	+	·	·	83*
O=C1OC(c2cccs2)=N/C1=C/c1ccc(-c2cccc(C(=O)O)c2)o1	-87	+	1	36*	89
Cc1ccc(NC2OC(C(O)CO)C(O)C2O)cc1[N+](=O)[O-] (centres undefined)	-1	i	1	-2	93*
COc1ccc(NC(=O)NS(=O)(=O)c2ccc(C)cc2)cn1	151	?	·	·	?
O=C(Nc1nc(-c2cccs2)cs1)c1ccco1	14	i	0	4	0
CC1(C)Oc2ccc3ccc(=O)oc3c2C(N2CCCCC2)C1O (centres undefined)	-17	i	1	-1	42*
Cc1ccc(N2C(=N)/C(=C3/Nc4ccccc4S3)C(c3ccccc3)C2=O)cc1 (centres undefined)	4	+	0	-9	84*
CC(C)(C)OC(=O)C(Cc1ccc(OC(C)(C)C)cc1)NC(=O)CNC(=O)CNC(=O)OCc1ccccc1 (centres undefined)	11	i	0	3	+
SMILES	MLLE-PAM2 inh	PABP polyA inh	PERK inhibitor	eIF4E 4G PPI	eIF4H inh
Cc1ccc(S(=O)(=O)/C(C#N)=C/c2c(N3CCN(Cc4ccccc4)CC3)nc3ccccn3c2=O)cc1	13	+	·	·	?
CC(=O)Nc1ccc(SC[C@H](Cc2ccccc2)N2CC[C@@H](C(C)(C)C)CCC2=O)cc1	42*	·	·	·	·
COc1cc(OC)cc(C(=O)NCc2ccc3c(c2)cc(C)n3C)c1	78	i	0	-3	69
[O-][n+]1c2c(nc3c1-c1ccccc1C3O)CCCC2 (centres undefined)	·	i	0	1	1
C(=C\c1ccco1)/C=N/n1cnnc1	-1	+	1	5	93*
CCCCn1c(N)c(N(CCOC)C(=O)c2ccc(COc3ccccc3)o2)c(=O)[nH]c1=O	-19	·	·	·	·
CCCN(CC(=O)Nc1ccccc1C)C(=O)c1ccc(N2CCCC(C)C2)c([N+](=O)[O-])c1 (centres undefined)	-5	·	·	·	·
O=C(/C=C/[C@H]1O[C@@H](n2ccc(=O)[nH]c2=O)[C@H](O)[C@@H]1O)N1CCN(Cc2ccc(F)cc2)CC1	-2	·	·	·	·
O=C(/C=C/c1ccco1)Nc1scc(-c2ccccc2)c1C(=O)O	1	+	2	2	79*
CC[n+]1c(/C=C/c2ccc(OC(C)=O)c(OC)c2)ccc2ccccc21	-135	i	·	·	4
CC(Cc1c[nH]c2ccccc12)C(=O)NCc1ccco1 (centres undefined)	-4	i	·	·	99*
CC(=O)c1ccc(OC(C)C)c(Cc2c(O)nc(N)[nH]c2=O)c1	-16	+	1	-4	0.7*
